Source: PubChem BioAssay (several laboratories)
Hits are enriched below; roughly 2.9% of the tested compounds scored in any of these assays.
Mtb BioA inh: BioA (M. tuberculosis) enzyme inhibition; purified M. tuberculosis BioA enzyme, plate reader; inhibition, % at 9.99 µM; hit rate 0.096% among 360,000; in the data active = inhibition above about 40%
GDH-TPI inh: inhibits GDH-TPI coupling enzymes, artifact for Mtb FBA screen; GDH-TPI coupled enzyme counterscreen, NADH absorbance; inhibition, % at 4.8 µM; hit rate 1.2% among 360,000; AID 588335; in the data active = inhibition above about 30%;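 note: 0% = DMSO wells and 100% = wells lacking the enzyme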
FadD28 binding: blocks FadD28 binding to the bisubstrate probe | fluorescence polarization | inhibition, % at 12.5 µM | hit rate 0.22% among 360,000; in the data active = inhibition above about 8.5%, passing the limit was not always enough
FBA Mtb inh: Mtb fructose-bisphosphate aldolase inhibition | purified M. tuberculosis FBA, fluorescence read-out | inhibition, % at 1 µM | P9WQA3 | hit rate 2.3% among 360,000; in the data active = inhibition above about 27%;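 note: 0% = vehicle and 100% = reference inhibitor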
Target sequence (P9WQA3 whole entry, looked up): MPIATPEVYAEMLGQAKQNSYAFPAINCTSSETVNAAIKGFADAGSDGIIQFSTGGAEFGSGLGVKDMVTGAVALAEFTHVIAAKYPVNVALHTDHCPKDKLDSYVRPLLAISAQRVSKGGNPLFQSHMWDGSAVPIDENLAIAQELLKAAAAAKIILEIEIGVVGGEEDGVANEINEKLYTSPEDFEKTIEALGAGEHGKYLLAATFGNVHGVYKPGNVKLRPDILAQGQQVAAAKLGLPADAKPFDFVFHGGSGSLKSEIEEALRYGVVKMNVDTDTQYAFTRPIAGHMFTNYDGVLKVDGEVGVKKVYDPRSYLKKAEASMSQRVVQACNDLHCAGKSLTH
Mtb hypoxia inh: inhibitors of hypoxia-regulated fluorescent reporter in Mycobacterium tuberculosis | M. tuberculosis hypoxia-regulated fluorescent reporter, fluorescence | fluorescence inhibition, % (no concentration beside the values) | hit rate 0.1% among 300,000 | AID 1159583; in the data active = fluorescence inhibition mostly above about 23%, no sharp cut-off; inactive = mostly below about 17%
* = called active by the depositor; / = not tested or not shown; + = active, no number.

SMILES | Mtb BioA inh | GDH-TPI inh | FadD28 binding | FBA Mtb inh | Mtb hypoxia inh
O=C(CN1CCOCC1)NCC[C@@H]1CC[C@H](NC(=O)Cc2ccccn2)[C@@H](CO)O1 | 0.0 | / | / | / | /
O=C(C[C@H]1CC[C@H]2[C@@H](COC[C@H](O)CN2Cc2cccc(-c3ccncc3)c2)O1)N1CCN(c2ccccc2)CC1 | 0.5 | / | / | / | /
N#Cc1nc(COc2cccc(Cl)c2)oc1NCc1ccco1 | -0.2 | -3.3 | -3.2 | 1.7 | 6.6
C[C@@H]1CCCCO[C@@H](CN(C)S(C)(=O)=O)[C@H](C)CN([C@@H](C)CO)C(=O)c2cc(NC(=O)Nc3ccc(C(F)(F)F)cc3)ccc2O1 | 1.3 | / | / | / | /
CCCCn1c(=O)c2ccccc2c2ccccc2c1=O | -1.6 | -1.2 | 1.0 | -0.8 | -2.3
Cc1c(Cl)c(=O)oc2cc(OC(C)C)ccc12 | 2.4 | 25.4 | -2.3 | + | /
O=C(NNC(=O)c1cc(F)c(F)cc1Cl)c1ccc(NS(=O)(=O)c2cccs2)cc1 | 0.6 | 4.4 | 1.0 | 0.7 | -1.0
COc1ccccc1-c1cc(C(=O)N/N=C/C=C/c2ccccc2[N+](=O)[O-])c2ccccc2n1 | -1.5 | 31.3* | -1.5 | 0.5 | /
COc1ccc(C(=O)Cn2c(C(=O)/C=C/c3ccccc3)nc3ccccc32)cc1 | -1.1 | 32.2* | -1.7 | -3.2 | 4.9
Clc1ccc2[nH]c(-c3ccccc3)cc2c1 | -0.6 | 5.9 | -5.8 | 8.8 | /
CCCS(=O)(=O)N1CCN(Cc2ccc3c(c2)c2ccccc2n3CC)CC1 | -0.4 | 1.9 | -4.2 | 1.6 | 41.0*
COc1ccc(-c2[nH]ncc2C=NNC(=O)c2ccc(Br)cc2)c(OC)c1 | / | / | / | / | 8.6
C[C@@H]1CN([C@H](C)CO)S(=O)(=O)c2ccc(C3=CCCCC3)cc2O[C@H]1CN(C)C(=O)Cc1ccncc1 | 3.1 | / | / | / | /
COc1ccc(C(=O)N/C(=C\c2cn(C)c3ccccc23)C(=O)N2CCN(C)CC2)cc1 | -2.5 | 42.8* | 0.4 | -0.7 | -8.5
COc1cc(/C=C2\SC(c3ccc(C)cc3)=NC2=O)cc(OC)c1O | / | 13.5 | 3.5 | -3.8 | 2.6
COC(=O)[C@@]1(Cc2ccccc2)COC(c2ccc(OCCCO)cc2)=N1 | 1.7 | / | / | / | /
COc1ccc(C2=NN(C(=O)c3ccco3)C(c3cccs3)C2)cc1OC (stereo not drawn) | 1.2 | 38.0* | -5.4 | -1.8 | /
COc1ccc(-c2oc3ccc(N4CCOCC4)cc3c2C#CC2(O)CCCCC2)cc1 | -2.8 | 29.1 | -1.0 | 67.7* | 8.0
Cc1ccc(S(=O)(=O)N(C)C[C@@H]2OCCCC[C@@H](C)Oc3ccc(NS(C)(=O)=O)cc3C(=O)N([C@H](C)CO)C[C@@H]2C)cc1 | -0.1 | / | / | / | /
CNC(=O)C[C@H]1CC[C@H]2[C@H](COc3ccc(NC(=O)c4ccc(OC)cc4)cc3C(=O)N2C)O1 | -0.4 | / | / | / | /
CCn1c(CSc2nnc(-c3ccncc3)n2CCOC)nc2cc(C(=O)O)ccc21 | 0.9 | 2.5 | 3.1 | -3.6 | -0.7
O=C(N/N=C/c1cc(Br)c(O)c(Br)c1)c1cc2c(ccc3ccccc32)o1 | 1.5 | 32.6* | 25.3* | 4.7 | /
Cc1c(C(=O)OCC(=O)N2CC(C)OC(C)C2)oc2ccc(Br)cc12 (stereo not drawn) | 0.0 | 11.4 | -0.8 | -3.2 | 6.4
CN(C)/C=C1/C=C(c2ccccc2)OC1=O | -1.5 | 33.3* | -0.9 | 1.5 | -9.9
CC(=O)Nc1ccc(Br)c2ccccc12 | / | 4.6 | -1.9 | -3.4 | 12.7
SMILES | Mtb BioA inh | GDH-TPI inh | FadD28 binding | FBA Mtb inh | Mtb hypoxia inh
CCOC(=O)c1ccc(NC(=S)NNC(=O)C2(C)CC2(Cl)Cl)cc1 (stereo not drawn) | 0.4 | 11.6 | 15.1* | -3.0 | 7.2
CC1CCN(C(=O)COC(=O)c2n[nH]c3ccccc23)CC1 | 0.1 | -9.0 | -0.4 | 11.9 | -1.0
CSC(=S)NN=C(C)c1ccc(Br)cc1 | / | / | / | / | -7.4
Oc1ccc(/C=N/NC(=S)Nc2cccnc2)c(O)c1O | 1.0 | 37.0* | -0.2 | -8.8 | /
CCCNC(=O)N1C[C@H](O)COC[C@@H]2O[C@@H](CC(=O)N3CCN(C)CC3)CC[C@H]21 | 0.5 | / | / | / | /
CCOC1=C/C(=C/c2c(N)n3nc(-c4ccccc4)sc3nc2=O)C=CC1=O | / | 20.8 | 15.7* | -0.1 | 15.4
Cn1cccc1/C=N/NC(=O)c1ccccn1 | -0.6 | 30.9* | -0.5 | -0.9 | /
CN1CCN(c2ccc(-c3cccc4nccn34)cn2)CC1 | 10.5 | 29.8 | -0.6 | + | /
COc1cccc(-c2ccc3c(c2)[C@@H]2[C@@H](CCN2C(=O)Cc2ccccc2)[C@H](CO)N3)c1 | -0.5 | / | / | / | /
Cc1ccc(C)c(S(=O)(=O)C(C#N)c2nc3ccccc3nc2N2CCCC2)c1 (stereo not drawn) | 1.0 | -11.7 | 1.7 | 5.3 | 2.8
Cc1cc(NC(=O)CSc2nnc(-c3ccccc3)n2Cc2ccco2)no1 | 4.4 | 6.1 | -1.6 | -5.9 | -4.9
COc1ccc2cc3cc(C(=O)NCC4CCCO4)oc3nc2c1 (stereo not drawn) | 0.5 | 30.4 | -2.5 | + | /
NC(=O)c1ccccc1NC(=O)Nc1cccc(Cl)c1 | -0.3 | -1.5 | -4.2 | 3.8 | 3.6
CCn1c(=NC(=O)c2ccc(N3C(=O)CCC3=O)cc2)sc2c(OC)ccc(OC)c21 | -2.4 | 36.5* | -2.5 | 1.4 | 4.4
Oc1ccc(C=NNC(=S)NC2CC3CCC2C3)cc1 (stereo not drawn) | / | / | / | / | 5.6
C(=NN=C(NN=Cc1cccs1)NN=Cc1cccs1)c1cccs1 | -2.5 | 43.6* | 1.0 | 1.7 | 14.5
CCN(CC)Cc1c(O)c(Cl)cc2c3c(c(=O)oc12)CCCC3 | 5.2 | 15.1 | 0.6 | + | 0.7
CC(C)C(=O)c1ccc(O)c(O)c1 | 0.3 | 37.7* | -0.1 | 7.3 | 3.8
Cc1cc(C)c2sc(C)[n+](CCCS(=O)(=O)[O-])c2c1 | 0.6 | 0.0 | -1.3 | 5.7 | -0.1
COc1ccccc1/C=C/C=Nn1c(-c2ccncc2)n[nH]c1=S | / | / | / | / | 1.7
CN1C[C@H](CO)C=C2c3cccc4[nH]cc(c34)C[C@H]21 | -6.0 | 8.8 | 2.2 | 171.6* | /
N#Cc1nc(-c2ccccc2F)oc1N1CCN(C(=O)c2ccco2)CC1 | 3.6 | 12.4 | -4.1 | 115.2* | 11.6
O=c1[nH]c(-c2ccccc2)nc(-c2ccccc2)c1Cl | / | 18.4 | -2.4 | 1.4 | -1.4
COCC(=O)Nc1ccc2c(c1)[C@@H]1C[C@@H](CC(=O)N[C@H](C)c3ccccc3)O[C@H](CO)[C@@H]1O2 | -0.9 | / | / | / | /
COc1cc(OC)cc(C(=O)N[C@H](C(=O)OCc2cc(=O)oc3cc(C)ccc23)C(C)C)c1 | -1.1 | 6.5 | -1.8 | -0.2 | 6.6
CCOP(=O)(Nc1cccc2oc(=O)c3ccccc3c12)OCC | -0.2 | 3.2 | -6.5 | 116.3* | /
COc1cc(/C=N/NC(=O)c2cc(-c3ccccc3)nc3ccccc23)ccc1O | 1.1 | 45.7* | -2.9 | 7.6 | /
Cc1c(C(=O)/C=C/N(C)C)nnn1-c1ccc(F)c(Cl)c1 | 6.8 | 34.7* | -0.8 | 1.2 | 6.3
C[C@H]1CN([C@@H](C)CO)C(=O)c2cccc(NC(=O)c3nc4ccccc4s3)c2O[C@@H]1CN(C)Cc1ccncc1 | -0.6 | / | / | / | /
COc1cc(C=NNC(=O)c2ccc(-c3ccccc3)cc2)cc(Br)c1O | / | / | / | / | -2.2
